# Screening results deposited in PubChem by National Center for Advancing Translational Sciences (NCATS).
# 12-hLO inh = inhibitors of human 12-lipoxygenase (ALOX12); P18054; purified 12-hLO, xylenol orange hydroperoxide absorbance; Potency, µM (top dose mostly 57.1 µM), usual class: inhibitors; 150,000 tested, 0.12% active; note: nearly all actives have a fitted effect of over 55% in size
# Target sequence (P18054 whole entry, looked up): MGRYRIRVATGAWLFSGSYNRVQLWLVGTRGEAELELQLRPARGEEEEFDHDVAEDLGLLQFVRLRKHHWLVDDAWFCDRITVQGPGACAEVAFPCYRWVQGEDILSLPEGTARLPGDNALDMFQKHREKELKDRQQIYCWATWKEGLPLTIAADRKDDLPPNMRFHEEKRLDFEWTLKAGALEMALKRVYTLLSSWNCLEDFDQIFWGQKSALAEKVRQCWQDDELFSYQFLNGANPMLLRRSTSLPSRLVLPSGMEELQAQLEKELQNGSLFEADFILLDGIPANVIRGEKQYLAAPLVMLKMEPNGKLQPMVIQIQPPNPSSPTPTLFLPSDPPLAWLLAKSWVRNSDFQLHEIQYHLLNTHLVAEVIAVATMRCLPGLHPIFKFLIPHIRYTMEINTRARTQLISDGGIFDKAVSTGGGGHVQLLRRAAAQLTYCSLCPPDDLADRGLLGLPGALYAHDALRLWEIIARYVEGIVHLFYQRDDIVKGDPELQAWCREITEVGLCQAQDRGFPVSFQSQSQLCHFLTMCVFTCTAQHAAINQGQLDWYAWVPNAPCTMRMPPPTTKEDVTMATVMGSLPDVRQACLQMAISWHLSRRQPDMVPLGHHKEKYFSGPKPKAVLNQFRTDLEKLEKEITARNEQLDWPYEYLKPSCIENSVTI
#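 Xylenol orange chromogenic assay: hydroperoxide from 12hLO oxidises Fe(II), giving red-shifted Fe(III)-XO absorbance. Conditions: 150 nM enzyme, 40 uM arachidonic acid, 25 mM Hepes pH 7.0, 0.01% Triton X-100, 30 min, room temperature.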
# HPGD inh = inhibitors of human 15-hydroxyprostaglandin dehydrogenase (HPGD); P15428; purified HPGD, NADH fluorescence kinetic, PGE2 substrate; Potency, µM, actives largely listed as inhibitors; 150,000 tested, 4.3% active; active = well fitted inhibition curve with a large enough effect, not every such curve was filed as active; inconclusive = small, poorly fitted or top-dose-only effect, or another doubt; inactive = no such curve, though single readings can be large or run the other way
#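 20 nM HPGD preincubated 15 min at room temperature with compound in 50 mM Tris-HCl pH 8, 0.01% Tween 20. Started with 1 mM NAD+ and 30 uM prostaglandin E2; NADH fluorescence (360/450 nm) read 5 times over 30-s intervals, last minus first.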
# p53ts 32C tox = kills p53ts cells at the permissive temperature. H1299-p53A138V at 32C, ATP luminescence viability, 24 h. Potency, µM (highest dose often 46.1 µM), usual class: cytotoxic. 130,000 tested, 0.93% active; note: nearly all actives have a fitted effect of over 55% in size
#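 ATP-content luminescence (ATPlite) read-out after 24 h compound exposure at 32C in H1299-p53A138V cells (600/well). Tested up to 46 uM. Normalized to DMSO (0%) and 100 uM tamoxifen (100% killing); Hill-fit AC50.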
# p53ts 39C kill = cytotoxicity in p53ts cells at nonpermissive temperature. H1299-p53A138V viability at 39C, ATP luminescence, 24 h. 130,000 tested, 1.5% active. AID 902. Potency, µM (doses to about 46.1 µM), usual class: cytotoxic; note: nearly all actives have a fitted effect of over 55% in size
# Numbers stand for hits; – = inactive; ? = inconclusive; · = no result given; [ ] = dose if it differs, or a comment. Hits are enriched below; roughly 4.4% of the tested compounds scored in any of these assays. Unless noted, calls come from the whole dose curve; as a rule, active = well fitted curve in the direction sought with a large enough effect; inconclusive = small, poorly fitted or top-dose-only effect, or another doubt; inactive = no such curve, though single readings can be large; an effect the other way counts as inactive or inconclusive.
SMILES,12-hLO inh,HPGD inh,p53ts 32C tox,p53ts 39C kill
O=C(CSc1ccc2nnc(-c3cccnc3)n2n1)N1CCc2ccccc21,–,–,–,–
CC(C)COc1ccc(C(=O)Nc2onc3c2CCCC3)cc1,·,·,?,15.8µM
O=C(CCCn1c(=O)[nH]c2cc(Cl)ccc2c1=O)NCC1CCCO1 (stereo not drawn),–,–,–,–
Cc1cc(C)cc(NC(=O)Nc2ccc3c(c2)N(C)C(=O)CS3)c1,–,–,·,·
O=C(Nc1nnc(-c2ccco2)s1)c1ccccc1,–,–,?,?
Cc1cc(C)cc(Nc2cc(C(=O)NCCCN(Cc3ccccc3)C(C)C)c3ccccc3n2)c1,·,·,–,16µM
COc1ccc(OCCCC(=O)NCC(C)C)cc1,–,25µM,·,·
Cc1ccc(S(=O)(=O)N[C@@H](Cc2ccccc2)C(=O)CCl)cc1,–,20µM,6.3µM,3.2µM
CCOC(=O)c1c(NS(=O)(=O)c2cccc(OC)c2)sc2c1CCC2,–,35µM,–,–
O=[N+]([O-])c1ccc(O)c(N=Cc2sc3ccccc3c2O)c1,–,14µM,·,·
COC(=O)C(NNc1ccccc1)(NC(=O)c1ccc(F)cc1)C(F)(F)F (stereo not drawn),–,–,·,·
CCc1ccc(S(=O)(=O)c2nnn3c2nc(Nc2ccc(F)cc2)c2cc(Cl)ccc23)cc1,·,·,–,–
Cc1ccccc1NC(=S)NCc1cccs1,–,–,·,·
CCN(CC)C(=O)Oc1ccc2c(=O)c(-c3ccccc3)coc2c1,–,–,–,?
Cc1ccc(OCCN2C(=O)c3ccccc3C2=O)c(C)c1,–,22µM,–,–
COc1cccc2sc(NC(=O)c3ccc(S(=O)(=O)N4CCC(C)CC4)cc3)nc12,·,·,–,–
Cc1ccc(CNC(=O)C2CCN(c3nc4ccccc4n(C)c3=O)CC2)cc1,·,·,–,–
O=C(Cc1ccccc1)NCCc1csc2nc(-c3ccc(Cl)cc3)nn12,·,·,–,–
S=c1[nH]nc(COc2ccccc2)n1/N=C/c1ccccn1,–,?,·,·
O=C(CCn1c(=O)c2ccccc2n(Cc2cccc([N+](=O)[O-])c2)c1=O)N1CCc2ccccc2C1,–,16µM,·,·
O=S1(=O)C=C(Sc2nnc(-c3ccccc3)o2)c2ccccc21,–,14µM,13µM,?
Cc1ccc(Sc2c(C)nn(C(=O)COc3ccc(F)cc3)c2C)cc1,·,·,–,–
O=C(C1CCC(CNS(=O)(=O)c2cccc3nsnc23)CC1)N1CC=C(c2ccccc2)CC1 (stereo not drawn),–,16µM,·,·
COc1cccc(-c2nnc(Nc3nc4c(F)cccc4s3)o2)c1,–,?,?,12.6µM
O=C(Nc1ccc2c(c1)nc1n2CCSC1)c1ccco1,–,?,2µM,3.2µM
SMILES,12-hLO inh,HPGD inh,p53ts 32C tox,p53ts 39C kill
COc1ccccc1/C=C/C=C1\Oc2c(ccc(O)c2CN2CCN(CCO)CC2)C1=O,–,16µM,·,·
Oc1ccc(Cl)cc1-c1cc(-c2ccccc2Cl)[nH]n1,–,7.94µM,–,–
O=C(c1c(Cl)cccc1Cl)N1CCCCCC1,–,28.2µM,–,–
CC(=O)Nc1cc(OC(C)=O)c2nonc2c1OC(C)=O,–,–,3.2µM,7.9µM
COc1ccc(/C=N/NC(=O)CCc2n[nH]c(=O)[nH]c2=O)cc1OC,–,–,·,·
O=C(N/N=C/c1ccccc1O)c1cc(-c2ccccc2)n[nH]1,–,–,–,15.8µM
CCN(CCCNC(=O)c1nn(-c2ccc(OC)c(Cl)c2)c(=O)c2c1c1ccccc1n2C)c1ccccc1,·,·,–,–
CC(C)COC(=O)CNc1n[nH]c(=S)[nH]c1=O,–,–,·,·
CCC(Cc1ccccc1)NC(=O)Cn1ncc2c3ccccc3n(Cc3ccccc3)c2c1=O (stereo not drawn),·,·,–,?
CCCCCNC(=O)c1ccc2c(c1)nc(C)n2-c1cccc(C)c1,·,·,–,20µM
CC(C)CCNC(=O)c1ccc2nc(Cc3ccccc3)oc2c1,·,·,–,–
COc1cc(/C=N/NC(=O)C(=O)N2CCCC2)ccc1O,–,–,·,·
CC(=O)c1ccc(Oc2ccc(C(C)=O)cc2)cc1,–,?,·,·
Cc1ccc(-c2nnc3n2CCCCC3)cc1,–,5µM,·,·
COc1ccccc1NC(=S)NCc1cccs1,–,–,·,·
COc1ccc(/C=N/NC(=O)C(=O)N2CCCC2)cc1OC,–,32µM,·,·
N#Cc1c(-c2ccco2)nc(SCC(=O)Nc2ccc(S(N)(=O)=O)cc2)[nH]c1=O,–,–,·,·
CC1CCCCN1S(=O)(=O)c1ccc(NC(=O)c2cccc(-n3cnnn3)c2)cc1 (stereo not drawn),–,22µM,–,–
COc1ccccc1Nc1c2c(nc3ccc(NC(=O)c4cccc(F)c4)cc13)CCCC2,·,·,10µM,5µM
CN1C=CC(=C2C(=O)c3ccccc3C2=O)C=C1,–,–,13µM,10µM
COc1ccccc1/C=C\C=N\n1c(-c2ccc(Cl)cc2Cl)n[nH]c1=S,?,3.98µM,·,·
O=C(Nc1ccc2c(c1)CCC2)C1CCCN(c2ncccn2)C1 (stereo not drawn),–,–,–,–
CCOc1ccccc1-c1ccc(C(=O)O)o1,–[0.00818 µM],?,·,·
Nc1ncnc2nc(-c3ccc(N4CCOCC4)nc3)cc(-c3cccc(Br)c3)c12,–,?,–,–
COc1cccc(NC(=S)NCc2cccs2)c1,–,17.8µM,·,·
COc1cc(Nc2ccc(C(=O)O)cc2[N+](=O)[O-])cc(OC)c1,–,20µM,·,·
Cc1csc2nc(-c3cccc(NC(=O)c4ccccc4F)c3)cn12,·,·,?,6.31µM
CC[C@@H](C)[C@H]1O[C@]2(CC[C@@H]1C)C[C@@H]1C[C@@H](C/C=C(\C)[C@@H](O[C@H]3C[C@H](OC)[C@@H](O[C@H]4C[C@H](OC)[C@@H](O)[C@H](C)O4)[C@H](C)O3)[C@@H](C)/C=C/C=C3\CO[C@@H]4[C@H](O)C(C)=C[C@@H](C(=O)O1)[C@]34O)O2,·,–,·,·
CCCC(=O)Nc1cccc(NC(=O)c2ccccc2Br)c1,–,–,·,·
